SMARCA2 act: SMARCA2 (BRM) function activators, primary screen, cell-based, luminescence, high throughput; MG213 cells, MMTV-luciferase reporter, dexamethasone, overnight; activation, % at 9.1 µM; hit rate 1% among 370,000; AID 652017, 2013; in the data active = activation above about 7.8%
hgDAF12 agonist: H. glycines DAF-12 receptor agonists, primary screen, cell-based, luminescence, HEK293, GAL4 fusion, UAS-luciferase | hit rate 1.8% among 370,000 | HEK293 GAL4-hgDAF12 UAS-luciferase reporter, agonist luminescence; normalized to butyrate control | activation, % at 6.8 µM;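 active = activation above a cutoff set at the mean of all screened compounds plus 3 SD, cut at about 10% in these data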
ssDAF12 agonist: S. stercoralis DAF-12 nuclear receptor activators, primary screen, cell-based, luminescence, HEK293, GRIP1 co-expression, lit1-tk-luc; Nuclear hormone receptor DAF-12 (Strongyloides stercoralis); HEK293 ssDAF-12/GRIP1 lit1-tk-luc reporter; % of 3 µM dafachronic acid response; activation, % at 6.8 µM; hit rate 1% among 370,000;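 active = activation above the mean over all tested compounds plus 3 SD, cut at about 0.9% in these data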
DAX1 inh-1: DAX1 (NR0B1) inhibitors on StAR promoter, primary screen, cell-based, luminescence, SF-1 (NR5A1), full-length DAX-1; HEK293T StAR-luciferase reporter, SF-1/DAX-1 repression relief; inhibition, % at 6.8 µM; hit rate 1.1% among 370,000;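 active = inhibition above the mean over all tested compounds plus 3 SD, cut at about 3.6% in these data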;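 also: higher inhibition means more luminescence from relief of DAX-1 repression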
hcDAF12 agonist: H. contortus DAF-12 nuclear receptor activators, primary screen, cell-based, luminescence, HEK293, lit1-tk-luc reporter | HEK293 hcDAF-12 lit1-tk-luc reporter; 0% DMSO, 100% Δ7-dafachronic acid | activation, % at 6.8 µM | hit rate 1.4% among 370,000 | AID 652067, 2013;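 active = activation above the mean of all tested compounds plus 3 SD, cut at about 5.5% in these data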
DAX1 inh-2: DAX1 (NR0B1) inhibitors, primary screen, cell-based, HEK293, Gal4-DAX1, luciferase luminescence | HEK293 Gal4-DAX1 luciferase reporter | inhibition, % at 6.75 µM | hit rate 0.99% among 340,000;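 active = inhibition above the mean over all tested compounds plus 3 SD, cut at about 4.2% in these data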;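 also: inhibition shows as a rise in luminescence from relieved DAX1 repression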
Target sequence (P51843 207-470 limits assumed): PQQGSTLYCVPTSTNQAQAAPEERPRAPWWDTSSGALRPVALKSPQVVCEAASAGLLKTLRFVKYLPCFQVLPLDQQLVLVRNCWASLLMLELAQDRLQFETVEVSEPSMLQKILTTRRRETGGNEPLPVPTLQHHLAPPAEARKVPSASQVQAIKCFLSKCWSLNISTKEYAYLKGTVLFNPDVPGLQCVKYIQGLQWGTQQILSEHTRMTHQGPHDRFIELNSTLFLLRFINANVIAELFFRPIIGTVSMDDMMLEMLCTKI
DAX1 inh confirm: DAX1 (NR0B1) inhibitors relieving SF-1 repression, confirmation, cell-based, luminescence, HEK293T, full-length DAX-1, SF-1 activated StAR promoter; shares compounds with DAX1 inh-1; HEK293T StAR-promoter luciferase reporter, SF-1/DAX-1 repression; inhibition, % at 6.8 µM; hit rate 87% among 2,400; AID 652134, 2013;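 active = inhibition above the average of every tested compound plus 3 SD, cut at about 3.8% in these data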
SF1 mutant ctr: StAR reporter signal changes without DAX1, counter-screen for DAX1 inhibitor project, cell-based, luminescence, AF-2 mutant SF-1, transactivation; inhibition, % at 6.8 µM; hit rate 78% among 2,400; HEK293 StAR-luciferase, SF-1 AF2 mutant; shares compounds with DAX1 inh-1;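 active = inhibition above the mean of all tested compounds plus 3 SD, cut at about 3% in these data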
Large screens that a line does not name were inactive (follow-up assays come after a bar, where shown). Only some compounds are listed: those with a hit (about 4.8% of all), similar ones and a draw of the others.

Cc1ccc(NC(=S)NNC(=O)Nc2ccccc2)cc1	hgDAF12 agonist 12, ssDAF12 agonist 1.4, DAX1 inh-1 5.7 | DAX1 inh confirm 5.6 | SF1 mutant ctr inactive
C=CCN(CC#CCN(C)C(=O)c1cccn1C(=O)OC(C)(C)C)Cc1ccc(OC)cc1OC	none (no result: DAX1 inh-2)
CC(=O)N1CCN(C(=O)c2cc3c(s2)CCCC3)CC1	DAX1 inh-1 4.6 | DAX1 inh confirm inactive | SF1 mutant ctr inactive
CCOC(=O)c1ccc(NC(=O)N2CCc3ccccc32)cc1	hgDAF12 agonist 18, DAX1 inh-1 4.8 | DAX1 inh confirm 11 | SF1 mutant ctr 7.9
C[C@H]1[C@@H](Cc2cc(Cl)cc(Cl)c2)N(c2ccccc2)c2ccccc2CN1Cc1ccccc1	DAX1 inh-1 5.0 (no result: DAX1 inh-2) | DAX1 inh confirm inactive | SF1 mutant ctr inactive
C[C@H]1C2CC(OC(=O)Nc3cccc(Cl)c3)C(C2)[C@H]2CCCCN21 (stereo partly specified)	none (no result: DAX1 inh-2)
Cc1ccc(OCC(=O)Nc2ccc(Cl)cc2)c([N+](=O)[O-])n1	hgDAF12 agonist 11, DAX1 inh-1 6.2 | DAX1 inh confirm 10 | SF1 mutant ctr 7.5
Cc1cc(C)c(NC(=O)Nc2ccc3c(c2)OCO3)c(C)c1	DAX1 inh-1 4.7 | DAX1 inh confirm inactive | SF1 mutant ctr 3.4
Cc1cccc(Cn2cc(COC(=O)Nc3ccc(F)cc3)nn2)c1	none (no result: DAX1 inh-2)
c1ccc(N2CCN(Cc3ccc4c(c3)OCO4)CC2)nc1	none (no result: DAX1 inh-2)
CC(=O)c1cccc(NC(=O)C2CCCC2)c1	none
COc1ccc(S[C@]2(C(=O)N3CCCC3)CC(=O)N(C(=O)c3ccccc3)[C@@H]2c2ccc(OC)cc2)cc1	none (no result: DAX1 inh-2)
CNc1cc(-c2ccc(CC#N)cc2)ncn1	DAX1 inh-1 4.5 (no result: DAX1 inh-2) | DAX1 inh confirm 6.8 | SF1 mutant ctr 5.5
CC(Sc1ccccc1F)C(=O)Nc1ccc2c(c1)OCCO2 (stereo unspecified)	ssDAF12 agonist 0.9, DAX1 inh-1 4.9 | DAX1 inh confirm 6.5 | SF1 mutant ctr 4.0
O=C(COc1cccc(Cl)c1Cl)Nc1ccc2c(c1)CCC2	none
COCC(=O)Nc1cc(C(=O)NCCc2ccccc2)ccc1Cl	DAX1 inh-1 5.7, hcDAF12 agonist 5.8 | DAX1 inh confirm 9.3 | SF1 mutant ctr 3.3
CCC(C)NS(=O)(=O)c1ccc2[nH]c(=O)oc2c1 (stereo unspecified)	none (no result: DAX1 inh-2)
NC(=S)c1cc2cc(Br)ccc2oc1=O	none
O=C(CSc1nnc(-c2ccccc2F)o1)N1CCNC1=O	DAX1 inh-1 7.7 | DAX1 inh confirm 11 | SF1 mutant ctr 6.8
COc1ccc(/C=N/N(C(C)=O)c2nc(-c3ccc(C)cc3)cs2)cc1	none
CC(C)(C)c1ccc(S(=O)(=O)N2CCCC(C(=O)NCc3ccco3)C2)cc1 (stereo unspecified)	none (no result: DAX1 inh-2)
CC(C)(C)N(NC(=O)Nc1cccc(F)c1)C(=O)c1ccccc1Cl	none (no result: DAX1 inh-2)
COc1ccc(-n2c(SCC(=O)Nc3ccc(Oc4ccccc4)cc3)nnc2-c2ccc(C)cc2)cc1	none (no result: DAX1 inh-2)
O=C(c1cccc(F)c1)N1CCCC(c2nc(-c3cccs3)no2)C1 (stereo unspecified)	none (no result: DAX1 inh-2)
COc1ccccc1Cc1c(-c2ccc(Cl)cc2)nc2ccc(Br)cn12	DAX1 inh-1 5.5 (no result: DAX1 inh-2) | DAX1 inh confirm 6.3 | SF1 mutant ctr 4.3
CN(C)CCN(C(=O)c1ccc2c(c1)CCCC2)c1nc2cc3c(cc2s1)OCCO3	DAX1 inh-1 6.0, hcDAF12 agonist 6.1 | DAX1 inh confirm 4.4 | SF1 mutant ctr inactive
Cc1ccc2nc(-c3cccc(Br)c3)c(Cc3ccccc3C(F)(F)F)n2c1	DAX1 inh-1 5.1 (no result: DAX1 inh-2) | DAX1 inh confirm 4.0 | SF1 mutant ctr 4.2
Cc1cccc(C)c1-n1nnnc1C1c2ccccc2C(=O)N1C1CC1 (stereo unspecified)	DAX1 inh-1 4.9 (no result: DAX1 inh-2) | DAX1 inh confirm inactive | SF1 mutant ctr inactive
Cc1onc(-c2c(F)cccc2Cl)c1-c1ncc(-c2ccc(Cl)cc2)o1	none (no result: DAX1 inh-2)
Cc1cc(C(=O)Nc2ccc3c(c2)OCO3)no1	DAX1 inh-1 7.8 | DAX1 inh confirm 9.1 | SF1 mutant ctr 7.5
Cc1ccc(C)c(NC(=O)CN(C)C(=O)c2cc3ccccc3oc2=O)c1	DAX1 inh-1 5.9 | DAX1 inh confirm 6.8 | SF1 mutant ctr 5.6
Clc1ccc(-c2nc3ccc(Br)cn3c2Cc2ccsc2)cc1	DAX1 inh-1 5.2 (no result: DAX1 inh-2) | DAX1 inh confirm 5.2 | SF1 mutant ctr inactive
CCCN1CCN(CCCNC(=O)c2ccc3nc(N4CCC(C)CC4)sc3c2)CC1	DAX1 inh-1 6.0 | DAX1 inh confirm 9.2 | SF1 mutant ctr 4.8
Cc1cccc(NS(=O)(=O)c2ccc(C(=O)NCC3(N4CCCCC4)CCCCC3)cc2)c1C	DAX1 inh-1 7.3 | DAX1 inh confirm 9.7 | SF1 mutant ctr 6.6
Cc1ccc(C(=O)Nc2ccc(Oc3cccc(C(F)(F)F)c3)nc2)cc1	none
Cc1ccnc(SCc2cc(=O)c(OC(=O)c3ccc(C)c([N+](=O)[O-])c3)co2)n1	none (no result: SMARCA2 act, DAX1 inh-1, DAX1 inh-2)
O=c1[nH]c(COc2ccc(Br)cc2Cl)nc2ccccc12	DAX1 inh-1 7.4 | DAX1 inh confirm 7.7 | SF1 mutant ctr 4.8
Cc1ccc(NC(=O)CSC2=NN3CCCC(=O)N=C3S2)c(C)c1	none
S=C(Nc1cccc(Cl)c1)OCCN1CCCC12CCC(c1ccccc1)CC2 (stereo unspecified)	none (no result: SMARCA2 act, DAX1 inh-1, DAX1 inh-2)
CCCc1cc(C(=O)Cc2ccc(F)cc2)c(O)cc1O	none
COC(=O)c1ccc2nc(-c3cccc(N)c3)cn2c1	DAX1 inh-1 5.6 | DAX1 inh confirm 5.3 | SF1 mutant ctr inactive
COc1ccc(COC(=O)c2cc([N+](=O)[O-])ccc2N2CCOCC2)cc1F	DAX1 inh-1 4.5 | DAX1 inh confirm 13 | SF1 mutant ctr inactive
C=CCn1c(=N)n(CC(=O)c2ccc(OC)cc2)c2ccccc21	none

Screens (PubChem)
